Source: PubChem (National Center for Advancing Translational Sciences (NCATS))
JMJD2A Tudor inh: inhibitors of human JMJD2A Tudor domain | Potency, µM (titrated, usually from 114 µM), for the others: at the highest dose activity change, negative = inhibition, most hits filed as inhibitors | actives 4.4% (n = 390,000) | AlphaScreen JMJD2A-Tudor / H3K4me3 peptide binding | AID 504339 | O75164; also: % is scaled to controls: 0 for no effect and ±100 for the full control effect; nearly all actives have a fitted effect of over 50% in size
PLK1 PBD block: blocks phosphopeptide binding to human PLK1 polo-box domain | P53350 | Plk1 PBD binding of FITC phosphopeptide, fluorescence polarization | Potency, µM, for inactives: max response, negative = inhibition, usual class: inhibitors | actives 2.8% (n = 360,000) | AID 720504; also: series mostly up to about 57 µM; % is scaled to controls: 0 for no effect and ±100 for the full control effect; nearly all actives have a fitted effect of over 65% in size
12-LOX inh: inhibitors of human 12S-lipoxygenase ALOX12; actives 1.1% (n = 580,000); purified 12hLO, xylenol orange hydroperoxide absorbance; P18054; Potency, µM (titrated, usually from 108 µM), for the others: top-dose activity change, negative = inhibition, actives largely listed as inhibitors; also: % is scaled to controls: 0 for no effect and ±100 for the full control effect
Target sequence (P18054 whole entry, looked up): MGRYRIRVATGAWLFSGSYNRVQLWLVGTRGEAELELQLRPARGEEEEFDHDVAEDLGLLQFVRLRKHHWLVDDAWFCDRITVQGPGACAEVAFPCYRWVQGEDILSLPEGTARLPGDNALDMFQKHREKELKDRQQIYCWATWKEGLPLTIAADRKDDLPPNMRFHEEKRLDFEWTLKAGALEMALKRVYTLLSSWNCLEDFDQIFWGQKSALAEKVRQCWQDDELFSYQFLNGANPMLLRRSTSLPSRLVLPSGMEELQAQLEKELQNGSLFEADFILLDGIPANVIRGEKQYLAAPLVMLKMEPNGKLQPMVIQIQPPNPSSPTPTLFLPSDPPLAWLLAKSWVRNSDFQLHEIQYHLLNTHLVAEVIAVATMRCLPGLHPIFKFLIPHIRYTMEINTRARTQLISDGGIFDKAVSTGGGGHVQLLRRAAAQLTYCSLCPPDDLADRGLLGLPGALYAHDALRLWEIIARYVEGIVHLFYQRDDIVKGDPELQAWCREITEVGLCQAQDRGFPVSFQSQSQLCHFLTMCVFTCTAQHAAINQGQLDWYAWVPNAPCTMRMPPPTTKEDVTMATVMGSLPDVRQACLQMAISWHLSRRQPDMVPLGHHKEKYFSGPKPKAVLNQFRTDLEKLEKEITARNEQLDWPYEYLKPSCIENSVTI
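Purified human 12hLO at 150 nM in 25 mM Hepes, 0.01% Triton X-100, pH 7.0, preincubated 15 min at room temperature with compound. Reaction started with 40 uM arachidonic acid, 30 min at room temperature. Hydroperoxide measured by Fe-xylenol orange, 573/405 nm absorbance ratio.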
HP1b chromo inh: blocks HP1-beta chromodomain binding to methylated histone tails. actives 0.56% (n = 390,000). P83916. Potency, µM (doses to about 114 µM), for inactives: at the top dose activity change, negative = inhibition, hits mostly inhibitors. AlphaScreen HP1-beta / biotin-H3K9me3 peptide binding; also: nearly all actives have a fitted effect of over 70% in size
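AlphaScreen: HP1-beta (50 nM) preformed 30 min with biotin-H3(1-18)K9me3 peptide (50 nM) in PBS pH 7.4, 0.01% Tween-20. Compound added for 30 min at RT, then streptavidin donor/nickel chelate acceptor beads (10 ug/mL) for 30 min.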
BAZ2B inh: inhibitors of human BAZ2B bromodomain | Q9UIF8 | AlphaScreen BAZ2B-H3K14Ac peptide displacement | Potency, µM (titrated, usually from 114 µM), inactives show at the top dose activity change, negative = inhibition, hits mostly inhibitors | actives 4.4% (n = 360,000) | AID 504333; also: % is scaled to controls: 0 for no effect and ±100 for the full control effect; nearly all actives have a fitted effect of over 60% in size
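Protein-peptide AlphaScreen: BAZ2B 50 nM, b-H3K14Ac 50 nM, 1x PBS pH 7.4 + 0.01% Tween-20. Preincubation 30 min RT; cpd 30 min RT (top 110 uM); beads 20 min RT, light-protected.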
G9a inh: G9a (human) methyltransferase inhibition; actives 8.8% (n = 350,000); AID 504332; Potency, µM (doses to about 102 µM), without a hit: top-dose activity, negative = inhibition, most hits filed as inhibitors; G9a H3K9 monomethylation, AlphaScreen, 2 h; also: % is scaled to controls: 0 for no effect and ±100 for the full control effect; nearly all actives have a fitted effect of over 75% in size
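Step 1: enzyme (final 20 nM) with compound, 15 min RT. Step 2: substrate peptide 500 nM and SAM 20 uM, 2 h RT. Step 3: anti-H3K9me1 antibody and AlphaScreen beads, 10 min, then plate read.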
* hit, by the source's call; ? = inconclusive; . = no result shown; [ ] = another dose, or the depositor's remark. The list is not random: actives were taken first. Their share in the collection is about 9%. Calls follow the shape of the dose curve; as a rule, active = well fitted curve in the direction sought with a large enough effect; inconclusive = small, poorly fitted or top-dose-only effect, or another doubt; inactive = no such curve, though single readings can be large; an effect the other way counts as inactive or inconclusive. Potency is read from the fitted curve at half-maximal effect.

SMILES | JMJD2A Tudor inh | PLK1 PBD block | 12-LOX inh | HP1b chromo inh | BAZ2B inh | G9a inh
O=C(NC(=S)N1CCCCC1CO)c1cccs1 (configuration not stated) | 2.82µM* | 21.2µM* | -16.9% | -31.7% | . | .
COc1ccc(-c2ncccc2OC(=O)C23CC4CC(CC(C4)C2)C3)cc1 | 2.1% | -6.0% | -24.8% | 65.4% | ? | 25.1µM*
O=c1cc(CSc2nnc3ccccn23)c2c(ccc3ccccc32)o1 | -4.1% | 42.3µM* | -21.3% | 24.2% | -0.6% | ?
Cc1ccc(S(=O)(=O)/N=C(/NC(=S)Nc2ccccc2)c2ccccc2)cc1 | -12.6% | ? | ? | -9.8% | 5.9% | ?
Cc1ccsc1-c1[nH]nc2ncc(-c3ccc(CO)cc3)nc12 | . | . | -19.7%[176 µM] | . | . | .
CCc1ccc2c(CN(C)CCOc3ccc(F)cc3)cc(=O)oc2c1 | . | . | 44.7µM* | . | . | .
Cc1cccc(C(=O)NNC(=O)c2ccco2)c1 | -6.4% | -5.8% | -8.5% | 50.4% | -3.9% | -2.5%[59 µM]
O=C(C=Cc1ccco1)c1ccco1 | -21.2% | -9.4% | 8.91µM* | -0.7% | . | .
CC(C)N(C)CCOC(=O)c1ccccc1Br | 50.1µM* | 23.8µM* | -20.0% | 18.5% | 2.3% | -2.4%[59 µM]
CCCCOc1nc2c(c(=O)n(C)c(=O)n2C)n1C | -3.3% | -20.2% | 24.6% | 26.3%[57 µM] | 0.4% | -3.0%
CC(=O)OCCNc1cc(SCc2ccco2)c2nonc2c1[N+](=O)[O-] | 50.1µM* | ? | . | -38.6% | ? | 44.7µM*
CC(NC(=O)c1c(O)c2ccccc2[nH]c1=O)c1ccccc1 (configuration not stated) | -8.8% | 9.7% | 19.0% | 19.1% | -9.6% | 1.8%
O=c1c2c3c(sc2nc2n1CCCC2)CCC3 | -17.4% | -0.1% | 4.5% | 23.5% | -2.4% | -19.2%
CCOCCCNC(=O)c1ccc2c(=O)n(CCc3ccc(OC)c(OC)c3)c(=O)[nH]c2c1 | -5.3% | . | 3.1% | 17.0% | 1.1% | 23.1%[59 µM]
O=S(=O)(Nc1nc2ccccc2nc1N1CCN(c2ccccc2)CC1)c1ccccc1 | . | . | -26.0% | . | . | .
CN(C)c1ccc(N=Nc2ccccc2C(=O)OCC(=O)Nc2ccccc2C(F)(F)F)cc1 | 7.08µM* | -14.8% | -0.6% | ? | 10µM* | 10µM*
O=C(CC1SC(=O)N(c2ccccc2)C1=O)Nc1cccc2ccccc12 (configuration not stated) | -27.2% | 10.6µM* | 0.0% | 2.6% | -24.7% | ?
O=C(NCCF)C1Nc2ccc(OC(F)(F)F)cc2C2C=CCC12 (configuration not stated) | -35.0% | ? | 1.0% | 9.5% | . | .
COc1ccc(N/N=C(\C#N)C(N)=O)cc1 | -34.3% | -16.2% | -13.3% | -13.6% | -4.8% | 8.91µM*
Cc1ccc(C(=O)c2sc(Nc3ccc(Cl)cc3C)nc2N)cc1 | . | . | 28.2µM* | . | . | .
O=C(CCS(=O)(=O)c1ccc(Br)cc1)N1CCN(c2ccc(Cl)cc2)CC1 | -12.9% | 1.9% | -26.4% | 23.3% | 3.3% | 10.8%[59 µM]
CSc1ccc(CNCc2ccco2)cc1 | -17.9% | -0.5% | 0.0% | 15.6% | -30.6% | ?
Cc1ccc(-c2[nH]c3ccccc3c2C(C[N+](=O)[O-])c2ccco2)cc1 (configuration not stated) | ? | -12.1% | 283.9% | -6.9% | -2.4% | ?
COc1ccc(Nc2nc(N)nc(CSC(=S)N3CCCCC3)n2)cc1 | ? | -1.0% | -3.3% | -15.9% | 70.8µM* | ?
